# Source: PubChem
# Only some compounds are listed: those with a hit (about 14% of all), similar ones and a draw of the others.
# USP17 inh: human USP17-like deubiquitinase inhibition; purified USP17, Ub-rhodamine cleavage fluorescence, 3 h; inhibition, % at 50 µM; hit rate 6.5% among 47,000; AID 1645855
# Target sequence (A8MUK1 whole entry, looked up): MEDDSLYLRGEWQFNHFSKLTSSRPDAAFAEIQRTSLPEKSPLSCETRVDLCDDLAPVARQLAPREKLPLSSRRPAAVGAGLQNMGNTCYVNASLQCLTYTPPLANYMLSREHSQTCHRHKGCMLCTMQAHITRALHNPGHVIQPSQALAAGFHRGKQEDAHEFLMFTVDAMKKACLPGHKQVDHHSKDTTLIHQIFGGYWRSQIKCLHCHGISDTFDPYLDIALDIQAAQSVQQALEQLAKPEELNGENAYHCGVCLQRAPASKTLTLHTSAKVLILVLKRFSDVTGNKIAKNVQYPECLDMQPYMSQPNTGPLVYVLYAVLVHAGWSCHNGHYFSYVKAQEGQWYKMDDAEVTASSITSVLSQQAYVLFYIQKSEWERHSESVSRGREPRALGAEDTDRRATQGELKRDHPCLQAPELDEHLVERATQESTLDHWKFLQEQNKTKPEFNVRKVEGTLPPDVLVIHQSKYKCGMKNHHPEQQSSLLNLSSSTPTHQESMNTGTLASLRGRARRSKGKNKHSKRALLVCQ
# USP8 inh: blocks human USP8 ubiquitin-rhodamine cleavage; inhibition, % at 20 µM; AID 1645853; purified USP8, Ub-rhodamine cleavage fluorescence, 30 min; hit rate 4.2% among 47,000
# USP30 inh: inhibitors of human USP30 deubiquitinase; purified USP30, Ub-rhodamine cleavage fluorescence; Q70CQ3; hit rate 5.3% among 47,000; inhibition, % at 25 µM
# USP28 inh: blocks human USP28 ubiquitin-rhodamine cleavage; Q96RU2; purified USP28, Ub-rhodamine cleavage fluorescence, 30 min; hit rate 3% among 47,000; inhibition, % at 25 µM
# * = called active by the depositor; i = inactive; x = no result shown. Rule as the data show it: active = inhibition above about 30%; inactive = the rest.
SMILES,USP17 inh,USP8 inh,USP30 inh,USP28 inh
CCc1ccc(NC(=O)c2cccc(-n3cnnc3)n2)cc1,-3.7,-25.0,-0.6,0.1
Cc1nc(-c2noc3ccc(C(=O)NC4CCCC4)cc23)co1,31.6*,16.6,33.1*,17.0
O=C(Cc1cc(-c2ccccc2)on1)NCc1ccc(Cl)cc1,4.5,35.8*,15.9,0.6
Nc1ncc(S(=O)(=O)NCc2ccc3c(c2)OCO3)cn1,-20.1,-35.4,-36.4,-7.3
O=C(COC(=O)c1cc(Cl)c2c(c1)OCO2)Nc1ccc2[nH]c(=O)[nH]c2c1,56.8*,16.6,-26.9,51.1*
COc1cc(-c2ccno2)ccc1S(=O)(=O)Nc1ccccc1Cl,-12.1,-157.7,-14.5,59.5*
O=C1CC(C(=O)Nc2ccccc2Cl)n2nc(-c3ccccc3)cc2N1 (stereo not given),71.7*,30.8*,27.1,8.9
CCOc1ccc(C(=O)N2Cc3ccccc3CC2C(N)=O)cc1OC (stereo not given),0.0,2.6,4.0,-4.6
CC(C)Cc1nc2sc3c(NCCN4CCOCC4)ncnc3c2c2c1CCC2,-12.7,-16.2,-63.6,82.2*
COc1ccccc1C(=O)Nc1nc2ccccc2n1CCOc1ccccc1,-30.7,2.2,x,x
O=C1CC(C(=O)Nc2ccc3c(c2)OCO3)n2nc(SCc3ccccc3)nc2N1 (stereo not given),10.0,15.1,28.2,10.8
O=C(Cn1ccc2ccc([N+](=O)[O-])cc21)N1CCc2ccccc21,-79.6,-164.7,-259.7,-38.9
O=C(CC(c1cccc(F)c1)n1cccc1)NCc1ccc(Cl)cc1 (stereo not given),4.9,11.1,37.8*,14.5
COc1cccc(CNC(=O)CCc2nnc3c(=O)n(-c4cccc(F)c4)ccn23)c1,9.2,-18.9,4.6,-1.8
Cc1c(CC(=O)NC2CC2)c(=O)oc2cc3c(cc12)CCC1(CCCCC1)O3,12.9,16.1,25.8,14.4
O=C(NCCCN1CCCC1=O)c1cc2cn(C3CC3)cc2s1,14.3,65.8*,-209.0,-43.9
O=C1C[C@@H](O)[C@H](O)[C@@]23O[C@@]12C1(Oc2cccc4cccc(c24)O1)[C@@H]1O[C@@H]1[C@@H]3O,81.3*,-11.2,3.8,46.5*
O=C1CC(C(=O)Nc2ccccc2F)n2nc(-c3ccccc3)cc2N1 (stereo not given),78.4*,38.8*,15.4,55.9*
O=C(CCCc1nnc2c(=O)n(-c3cccc(F)c3)ccn12)NCc1ccc(Cl)cc1,35.2*,19.3,-38.1,-10.1
Cc1ccc(NC(=O)c2nnn(-c3ccccc3Br)c2C)cc1C,10.9,19.7,10.4,84.1*
CCOc1ccc(-c2cc3nc(C4CCN(C(=O)OC(C)(C)C)CC4)c(C(=O)Nc4cc(F)ccc4F)cn3n2)cc1,46.0*,55.8*,-8.2,10.0
CC(CC(=O)OCC(=O)Nc1ccc2[nH]c(=O)[nH]c2c1)c1ccccc1 (stereo not given),17.2,-41.3,15.9,31.1*
CC1(C)Cc2c(c(N3CCCC3)nc3sc4c(NCCCN5CCOCC5)ncnc4c23)CO1,-6.4,4.1,-12.2,-0.3
O=C(Nc1ccc2c(c1)OCO2)C1CC(=O)N(CCc2ccccc2)C1 (stereo not given),43.7*,55.8*,6.2,9.0
O=c1[nH]/c(=C\c2ccccc2)c(=O)[nH]/c1=C\c1ccccc1,7.4,0.3,18.5,8.6
SMILES,USP17 inh,USP8 inh,USP30 inh,USP28 inh
COc1ccc(C)cc1NC(=O)COc1ccc2c(c1)OCO2,52.2*,36.6*,-1.5,-4.5
CCc1ccccc1N1C(=O)Nc2ccccc2S1(=O)=O,-0.6,1.7,7.6,-2.7
CCCc1cc(=O)oc2cc(OCC(=O)NCc3ccccn3)ccc12,61.2*,28.7,60.0*,17.2
C/C=C\C1=CC(=O)[C@]23C[C@H]2[C@]2(C)CO[C@@]1(O)[C@@]3(O)O2,52.4*,-321.4,-136.6,-8.8
C=CCNc1ncnc2c1sc1nc(C(C)C)c3c(c12)CC(C)(C)OC3,8.6,-1.5,x,x
O=C1C/C(=C\c2ccc3c(c2)OCO3)Cc2ccccc21,22.6,5.8,8.7,30.4*
Cc1cnc(N2CCC3(CCCN(C(=O)c4cnccn4)C3)C2)nc1 (stereo not given),x,2.8,28.0,9.7
O=C(CCc1nnc2n(Cc3ccccc3Cl)c(=O)c3ccccc3n12)NC1CC1,0.0,10.8,-6.5,-0.9
O=C(c1ccco1)C1C2C(=O)N(c3cccc(C(F)(F)F)c3)C(=O)C2C2c3ccccc3C=CN12 (stereo not given),-127.8,-72.5,i,-193.0
O=C(COc1ccc(N2CC(C(=O)NCc3ccccc3)CC2=O)cc1)Nc1ccccc1Cl (stereo not given),56.0*,59.4*,52.0*,12.5
CN(CCc1ccccc1)c1nccc(N2CCN(C(=O)c3cc4ccccc4n3C)CC2)n1,0.0,-14.3,-8.6,-3.8
O=C(CN1C(=O)[C@@H]2CCCN2c2ncccc21)NCc1ccc2c(c1)OCO2,0.6,2.3,8.5,2.9
COc1ccc(/C=C2\NC(=O)[C@H]3Cc4ccccc4CN3C2=O)cc1,0.9,45.6*,-7.3,-2.5
O=C(COc1ccc2c(c1)OCO2)Nc1ccc2c(c1)CCC2,15.9,30.9*,5.8,29.5
O=C(COC(=O)c1ccc(O)cc1)Nc1ccc2[nH]c(=O)[nH]c2c1,17.1,0.9,13.8,2.6
Cc1cccc(NS(=O)(=O)c2cc3[nH]c4c(c3cc2C)C(=O)CC(C)(C)C4)c1,36.4*,1.8,20.2,4.0
CC(C)OC(=O)c1cc2c(ccn2C)n1CC(=O)N1CCCC1,-54.7,-12.8,-280.2,-72.3
CNS(=O)(=O)c1cc(C(=O)NCc2ccccc2)ccc1Cl,2.8,-0.5,20.1,8.7
O=C1c2c(O)ccc(O)c2C2(Oc3cccc4cccc(c34)O2)C2OC12 (stereo not given),96.7*,39.2*,89.3*,71.6*
Cc1nc(-c2ccccn2)[nH]c(=O)c1Cc1c(F)cccc1Cl,-14.8,-155.7,7.3,8.7
COc1ccc(-c2cc(C(=O)Nc3ccc4c(c3)OCO4)c3ccccc3n2)cc1,11.5,5.9,-55.4,-13.3
CCCc1nc2sc3c(NCCN4CCOCC4)ncnc3c2c2c1CCC2,-11.3,-41.1,-23.8,80.5*
CCC(C(=O)N1CCc2cc(OC)c(OC)cc2C1COc1ccccc1OC)c1ccccc1 (stereo not given),31.0*,58.9*,14.7,3.9
COc1ccccc1NC(=O)C1=CCN(Cc2ccc(F)cc2)CC1,-28.5,-15.1,-67.9,-15.4
Cc1ccccc1-c1nc(-c2cccc(C(=O)N3CCCC3)c2)no1,13.9,9.1,35.7*,6.8
SMILES,USP17 inh,USP8 inh,USP30 inh,USP28 inh
Cc1c(C(=O)Nc2ccc(F)cc2)nnn1-c1cccc(F)c1,28.9,20.8,36.7*,9.8
O=C(Nc1cccnc1)c1nc2c(s1)CCN(C(=O)c1cccnc1)CC2,-23.8,-212.9,8.2,4.8
CCCCN(CCCC)c1ncnc2c1sc1nc(CC(C)C)c3c(c12)CCC3,-10.1,-4.1,-31.2,-7.5
O=C(Nc1ccnn1C1CCCC1)c1cccnc1Sc1ccccc1Cl,-13.4,-13.7,-14.4,-9.0
O=C(Nc1ccc2c(c1)OCO2)c1ccc2noc(-c3ccc(Cl)cc3)c2c1,37.5*,5.1,10.5,16.7
CC1CCN(CCCN2C(=O)C3C(C(=O)Nc4ccc(C(C)C)cc4)C4C=CC3(O4)C2C(=O)NC2CCCCC2)CC1 (stereo not given),-6.2,-5.0,-0.8,-7.2
